Compounds with a hit are over-represented: about 20% of the library has one in this group of screens.
Pf growth 96h: inhibits malaria parasite growth, 96 h; P. falciparum luciferase reporter growth, 96 h; Potency, µM (doses to about 28.7 µM), for inactives: top-dose activity change, negative = inhibition, most hits filed as inhibitors; 6.9% of 320,000 active; AID 504834; further: potency means the concentration at half of the fitted maximal effect; on the % scale 0 is the no-effect control and ±100 the full control effect
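Erythrocytes infected with luciferase-expressing P. falciparum were dispensed at 2% hematocrit and 0.05% parasitemia (final), then incubated with compounds 96 hours at 37 C in 5% CO2. Luminescence after detection reagent addition reported growth.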
Shiga toxin inh: blocks Shiga toxin action in Vero cells. 9.2% of 290,000 active. inhibition, % at 38.7 µM. Vero cells, Shiga toxin protein synthesis inhibition reporter. AID 2315; in the data active means inhibition mostly above about 28%, no sharp cut-off; inactive means mostly below about 43%; further: 0% is about no effect
HCMV antiviral: blocks human cytomegalovirus replication | HFF cells, HCMV-luciferase reporter, 72 h; active compounds read low | activity change, negative = inhibition, % at 57.5 µM | 4.5% of 410,000 active | AID 1259415; in the data active means activity change below about -60%; inconclusive means no clear call, values can overlap the other calls; inactive means above about -39%; further: on the % scale 0 is the no-effect control and ±100 the full control effect
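Compounds were evaluated in HFFs infected with an HCMV luciferase reporter virus (MOI 1 PFU/cell). Luciferase in lysates collected 72 h post infection served as the replication measure.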
Cycloheximide cs: affects cycloheximide protein synthesis inhibition readout, counter-screen; cell reporter, cycloheximide protein synthesis inhibition counterscreen; max response, %; 12% of 300,000 active; AID 2314; in the data active means max response mostly above about 13%, no sharp cut-off; inactive means mostly below about 14%; further: read at 38.3 µM for the half of the compounds with a filed dose; 0% is about no effect
Pf growth 48h: P. falciparum growth inhibition at 48 hours (one generation). P. falciparum luciferase growth in erythrocytes, 48 h. 5.9% of 310,000 active. Potency, µM (highest dose often 28.7 µM), inactives show top-dose activity change, negative = inhibition, usual class: inhibitors; further: potency means the concentration at half of the fitted maximal effect; on the % scale 0 is the no-effect control and ±100 the full control effect
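Read-out is firefly luciferase luminescence from an integrated reporter in P. falciparum, so falling signal marks reduced parasite growth. Infected erythrocytes were at 2% hematocrit and 0.1% parasitemia (final) in Albumax-supplemented RPMI 1640.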
Starred values were filed as active, the others as inactive; ? = inconclusive; . = no result given; [ ] = another dose, or the depositor's remark. Unless noted, the call rests on the fitted dose curve; in most records, active means well fitted inhibition curve with a large enough effect; inconclusive means small, poorly fitted or top-dose-only effect, or another doubt; inactive means no such curve, though single readings can be large or run the other way.

SMILES	Pf growth 96h	Shiga toxin inh	HCMV antiviral	Cycloheximide cs	Pf growth 48h
Cc1ccc(S(=O)(=O)N2CCN(C3CCN(Cc4ccccc4)CC3)CC2)cc1	-8.0%[5.75 µM]	-19.1	14.3	-3.7	6.5%
COc1cc(NC(=S)NC(=O)c2ccc(C(C)(C)C)cc2)ccc1NC(=O)c1cccs1	?	-12.2	-96.8*	-3.5	?
CCc1cc2c(SCC(=O)N3CCCC3=O)ncnc2s1	?	.	13.1	.	-4.8%
CC(C)Oc1cc(F)ccc1-c1cc(C(=O)Nc2cccc(C(F)(F)F)c2)[nH]n1	.	.	-63.9*	.	.
COc1ccc(NC(=O)N2CCCC2C(=O)NCCc2ccccc2)cc1 (centres undefined)	219.9%	35.5	9.0	0.9	63.9%
O=C(/C=C/c1ccoc1)c1ccccc1O	2.1%	96.8*	19.9	44.1*	35.4%
Cc1ccnc2c1ccc1ccccc12	-24.1%	20.9	-5.9	16.2*	11.0%
Cn1cc(CCC(=O)N2CCCC(CCC(=O)NCc3ccc(F)c(F)c3)C2)cn1 (centres undefined)	28.2%	43.2*	9.3	17.1*	?
O=C(CCn1c(=O)c2ccccc2n(CC(=O)NC2CCCC2)c1=O)NCCc1ccc(Cl)cc1	.	7.3	19.9	9.9	21.0%
CN1C(=O)N(C)C(=O)C2(Sc3ccccc3C2=O)C1=O	177.5%	-13.5	-0.1	-2.3	.
CCN(Cc1ccccc1)S(=O)(=O)c1ccc(S(=O)(=O)N(Cc2ccccn2)Cc2ccco2)cc1	?	-15.7	4.5	1.0	.
Cc1cccnc1NC(=S)Nc1ncccc1C	368.0%	67.9*	9.9	31.5*	162.8%
O=c1sc(N2CCN(c3ccc(F)cc3)CC2)nc2ccsc12	?	42.9	8.7	12.3	.
COc1cc(/C=C2/SC(=S)NC2=O)ccc1OS(=O)(=O)c1ccc(C)cc1	11.7µM*	-16.0	.	-2.1	-26.3%
CC(=NCCc1ccccc1)C1=C(O)CSC1=O	-12.7%	13.6	42.7	27.8*	2.1%
Cc1cccc(NCc2ccc([N+](=O)[O-])s2)c1	-63.7%	14.9	-5.9	7.0	-7.4%
O=S(=O)(/N=C(/Nc1cccc2ccccc12)c1ccccc1)c1cccs1	11.7µM*	-2.9	53.6	3.9	?
O=c1nc2scc(-c3ccccc3)n2c2ccccc12	-26.9%	18.7	?	-0.2	2.0%
Cc1nc2ccccc2n1CC(O)COc1ccc(C(=O)O)cc1 (centres undefined)	.	.	-4.9	.	.
CCCCC1CCC(C(=O)N(CC(C)C)c2c(N)n(Cc3ccccc3)c(=O)[nH]c2=O)CC1 (centres undefined)	10.4µM*	.	-15.1	.	?
O=C(/C=C/c1ccc(O)c(O)c1)c1ccccc1O	9.8%	72.4*	2.0	41.2*	25.1%
COC(=O)c1ccc(N=NNc2ccc(C(=O)OC)cc2)cc1	3.5%	126.6*	10.3	122.1*	271.9%
CCOc1ccccc1NC(=O)Cn1c(=O)n(-c2ccc(F)cc2)c(=O)c2sc3ccccc3c21	.	.	48.1	.	.
CC(=O)N1CCN(S(=O)(=O)c2cccc(C(=O)OCc3ccc(C(C)(C)C)cc3)c2)CC1	9.28µM*	.	4.4	.	11.7µM*
COc1cccc(C(=O)Nc2ccc(NC(=O)C(C)(C)C)cn2)c1	?	41.1*	7.1	12.0*	42.2%
SMILES	Pf growth 96h	Shiga toxin inh	HCMV antiviral	Cycloheximide cs	Pf growth 48h
Cc1cc(C(=O)NNC(=O)c2ccc(F)cc2)c(C)s1	.	.	38.5	.	.
CCC1CCC/C1=N\NC(=O)c1ccccc1Cl (centres undefined)	.	.	-5.7	.	.
Cc1cc(C)c2oc(C(=O)N(Cc3ccc(F)cc3)C3CCS(=O)(=O)C3)cc(=O)c2c1 (centres undefined)	-7.0%	10.4	33.3	-4.0	?
CCOC(=O)C1(Cc2ccccc2Cl)CCN(C(=O)c2cnccn2)CC1	9.28µM*	93.6*	20.2	50.0*	7.2%
COc1ccc(S(=O)(=O)NCCN2CCOCC2)cc1Br	10.4µM*	-9.9	-15.9	-0.8	0.7%
O=C1CN(C(=S)NC(=O)c2ccc(-c3ccccc3)cc2)CCN1	19.6%	62.1	0.0	15.5*	20.0%
Cc1cc(C(=O)CS(=O)(=O)c2ccccc2)cc(C)c1O	70.0%	44.3*	46.6	19.4*	49.8%
CCC(C)C(NC(=O)C(CC(C)C)NC(=O)C(CO)NC(=O)C1CCC(=O)N1)C(=O)OC (centres undefined)	7.1%	-6.5	-15.7	4.0	17.1%
CSCCNC(=O)c1ccc(OC2CCN(CCc3ccccc3)CC2)cc1	?	26.5	-21.8	14.6*	?
Nc1nc2ccc([N+](=O)[O-])cc2[nH]1	-13.2%	14.8	-34.1	-2.8	?
CCOC(=O)C1(Cc2ccc(OC)cc2)CCN(C(=O)c2cc(C)nn2C)CC1	-1.6%	18.6	?	13.9*	-10.9%
COc1ccc(C2C(C#N)=C(N)N(c3ccccc3)C3=C2C(=O)CCC3)cc1Cn1cc([N+](=O)[O-])cn1 (centres undefined)	14.7µM*	-22.7	-15.8	-4.3	8.28µM*
Cc1cccc(NS(=O)(=O)c2cccc3cccnc23)n1	1.65µM*	9.0	-14.7	-1.7	8.0%
Nc1ccc(-c2cc3ccccc3oc2=O)cc1	?	-13.9	?	-6.2	?
CCOC(=O)c1cccc(OCC(O)CNCCOc2ccccc2F)c1 (centres undefined)	11.4%	-4.0	42.8	-2.9	6.6%
CC(=O)c1ccc(N2Cc3ccccc3C3(CCOCC3)C2=N)cc1	14.4%	53.6	-13.7	28.2*	24.5%
O=C(COc1ccccc1[N+](=O)[O-])N/N=C/c1cccc(OC(=O)c2ccc3c(c2)OCO3)c1	?	94.7*	74.4	93.4*	68.4%
CC1CCN(C(=O)c2ccc(COc3ccccc3Cl)o2)CC1	10.4µM*	27.0	-3.4	18.9	?
O=[N+]([O-])c1ccc(-c2csc(N3CCCCCC3)n2)cc1	?	26.4	-23.9	17.2*	11.3%
Cc1cc(C)cc(OCC(=O)OC(C)C(=O)Nc2ccc(Cl)cn2)c1 (centres undefined)	8.8%	.	-31.4	.	-21.7%
Cc1ccc2c(c1)-c1c(cnc3cc(-c4ccc(Cl)cc4)nn13)CO2	.	.	-4.8	.	.
CC(C)(C)OC(=O)[C@H](Cc1ccccc1)NC(=O)c1nc[nH]c1C(=O)NCc1ccccc1	1.0%	-8.9	-17.2	-3.0	-1.5%
CCCCCCCC(=O)NNC(=O)Cc1ccccc1	53.9%	-1.8	-13.3	6.6	26.4%
Cc1nc(C(=O)NCCO)cc2c1[nH]c1ccccc12	5.6%	2.9	17.2	1.9	2.1%[0.00184 µM]
Cc1ccc(S(=O)(=O)N2CCOCC2)cc1C(=O)N1CCN(S(=O)(=O)c2cccs2)CC1	?	3.5	43.5	-3.7	?
O=S(=O)(Nc1cccc2cccnc12)c1ccccc1Br	.	-2.6	.	28.4*	.
C/C(=N\NC(=O)c1ccc(Br)cc1)c1cccnc1	?	44.8	13.6	21.9*	63.2%
COC(=O)c1nn(-c2nc(-c3ccc(OC)c(OC)c3)cc(C(F)(F)F)n2)cc1[N+](=O)[O-]	16.5µM*	-15.0	-4.9	-7.5	-17.3%
CCC(C(=O)NCc1ccccc1Cl)n1nc(C)c2sc3ccccc3c2c1=O (centres undefined)	.	.	11.0	.	.

Source: PubChem (National Center for Advancing Translational Sciences (NCATS))
